Data as given in PubChem BioAssay AID1159580 (chemical genetic matrix, 2015).
Several values for one entry are separate records, joined by “and”; a condition that tells them apart may be missing. Identical values can stand only once. The campaign covered roughly 5,500 compounds. About 2,000 (36%) were called active. Another 18% or so got no clear call; they are omitted. Rule as the data show it: active = normalized growth mostly below about 0.91 (no sharp cut-off); inconclusive = no clear call, values can overlap the other calls; inactive = mostly above about 0.92. The list shows a part of the results.

Test: chemical genetic growth profiling, strain panel (AID 1159580);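 also: tested at 20 µM; growth read once vehicle control cultures reached saturation at 30 °C; 1 = growth at the plate median or of vehicle wells; lower values mean less growth of the strain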
Conditions: S. cerevisiae deletion strains, growth OD

Measured: normalized growth

CCCCCCCCCCCCCCCCCCOCC(O)CO (configuration not stated)
inactive: locus YAL013W, strain DEP1, hits give low values 1.01 | locus YAL021C, strain ccr4, hits give low values 1.01 | locus YAL026C, strain drs2, hits give low values 1 | locus YAL030W, strain snc1, hits give low values 0.991 | locus YBL061C, strain skt5, hits give low values 0.987 | locus YBR009C, strain hhf1, hits give low values 0.959 | locus YBR021W, strain FUR4, hits give low values 1.03 | locus YBR023C, strain chs3, hits give low values 0.99 | locus YBR171W, strain sec66, hits give low values 0.999 | locus YBR229C, strain ROT2, hits give low values 1.01 | locus YBR231C, strain swc5, hits give low values 0.981 | locus YBR279W, strain paf1, hits give low values 0.992 | locus YCL011C, strain gbp2, hits give low values 0.988 | locus YCL016C, strain dcc1, hits give low values 0.994 | locus YCL029C, strain bik1, hits give low values 1.01 | locus YCL061C, strain MRC1, hits give low values 0.996 | locus YCL069W, strain vba3, hits give low values 0.998 | locus YCR088W, strain abp1, hits give low values 0.997 | locus YDL005C, strain med2, hits give low values 0.989 | locus YDL035C, strain GPR1, hits give low values 1.02 | locus YDL040C, strain nat1, hits give low values 0.973 | locus YDL074C, strain BRE1, hits give low values 1.06 | locus YDL101C, strain DUN1, hits give low values 1.01 | locus YDL185W, strain tfp1, hits give low values 1.02 | locus YDL192W, strain arf1, hits give low values 1.01 | locus YDR001C, strain nth1, hits give low values 0.995 | locus YDR069C, strain doa4, hits give low values 0.973 | locus YDR101C, strain arx1, hits give low values 1.04 | locus YDR137W, strain rgp1, hits give low values 0.987 | locus YDR150W, strain NUM1, hits give low values 0.998 | locus YDR159W, strain sac3, hits give low values 0.952 | locus YDR162C, strain NBP2, hits give low values 0.991 | locus YDR195W, strain ref2 0.951 | locus YDR297W, strain sur2, hits give low values 0.995 | locus YDR318W, strain mcm21, hits give low values 0.986 | locus YDR334W, strain swr1, hits give low values 0.994 | locus YDR335W, strain msn5, hits give low values 1 | locus YDR388W, hits give low values 1.01 | locus YDR392W, strain spt3, hits give low values 0.858 | locus YDR502C, strain sam2, hits give low values 1.02 | locus YEL003W, strain gim4, hits give low values 0.998 | locus YEL037C, strain rad23, hits give low values 1 | locus YEL061C, strain CIN8 (second series), hits give low values 0.992 | locus YEL061C, strain CIN8, hits give low values 1.01 | locus YER015W, strain faa2, hits give low values 0.989 | locus YER016W, strain bim1, hits give low values 0.994 | locus YER110C, hits give low values 1.01 | locus YER111C, strain swi4, hits give low values 0.979 | locus YER155C, strain BEM2 (second series), hits give low values 0.948 | locus YER155C, strain BEM2, hits give low values 1.01 | locus YER167W, strain BCK2, hits give low values 1 | locus YFR010W, strain ubp6, hits give low values 1.01 | locus YGL078C, strain dbp3, hits give low values 1.02 | locus YGL086W, strain mad1, hits give low values 1.05 | locus YGL167C, strain pmr1, hits give low values 0.986 | locus YGL173C, strain kem1, hits give low values 0.984 | locus YGL227W, strain vid30, hits give low values 0.985 | locus YGL240W, strain doc1, hits give low values 0.966 | locus YGL248W, strain PDE1, hits give low values 1 | locus YGL253W, strain hxk2, hits give low values 1 | locus YGR135W, strain pre9, hits give low values 0.968 | locus YGR252W, strain gcn5, hits give low values 0.969 | locus YHR013C, strain ard1, hits give low values 0.938 | locus YHR027C, strain rpn1, hits give low values 0.998 | locus YHR030C, strain SLT2, hits give low values 1.01 and 1.02 | locus YHR079C, strain IRE1 (second series), hits give low values 1 | locus YHR079C, strain IRE1, hits give low values 0.993 | locus YHR094C, strain hxt1, hits give low values 1.01 | locus YHR129C, strain ARP1, hits give low values 1.01 | locus YHR142W, strain chs7, hits give low values 1.04 | locus YHR200W, strain rpn10, hits give low values 1.01 | locus YIL066C, strain RNR3, hits give low values 1.01 | locus YIL073C, strain SPO22, hits give low values 1.01 | locus YIL125W, strain kgd1, hits give low values 1.01 | locus YIR030C, strain dcg1, hits give low values 1 | locus YJL092W, strain hpr5, hits give low values 0.999 | locus YJL095W, strain BCK1 (second series), hits give low values 0.998 | locus YJL095W, strain BCK1, hits give low values 1.02 and 0.984 | locus YJL115W, strain asf1, hits give low values 0.987 | locus YJL129C, strain trk1, hits give low values 0.984 | locus YJL134W, strain LCB3, hits give low values 0.997 | locus YJL154C, strain vps35, hits give low values 0.992 | locus YJL164C, strain tpk1, hits give low values 1 | locus YJL166W, strain qcr8, hits give low values 0.99 | locus YJL168C, strain set2, hits give low values 0.999 | locus YJL187C, strain SWE1 (second series), hits give low values 1.03 | locus YJL187C, strain SWE1, hits give low values 0.996
